# Reference: publication PMC7862700, “An all-to-all approach to the identification of sequence-specific readers for epigenetic DNA modifications on cytosine”
# What was measured:
# Assay in all cases: DAPPL (digital affinity profiling via proximity ligation, sequencing); 10 mM Tris-HCl pH 7.5, 50 mM NaCl, 1 mM DTT, 4% glycerol, room temperature, 30 min; GST-TFs on glutathione beads, 16-mer random dsDNA library, 0.1% formaldehyde crosslink after washing; high values mean tight binding
# Conditions in all cases: protein: recombinant; tags: N-terminal GST; dsDNA, one strand shown
# FLI1 = target: T1, FLI1 (Homo sapiens, UniProt Q01543 1-452)
# T1 sequence: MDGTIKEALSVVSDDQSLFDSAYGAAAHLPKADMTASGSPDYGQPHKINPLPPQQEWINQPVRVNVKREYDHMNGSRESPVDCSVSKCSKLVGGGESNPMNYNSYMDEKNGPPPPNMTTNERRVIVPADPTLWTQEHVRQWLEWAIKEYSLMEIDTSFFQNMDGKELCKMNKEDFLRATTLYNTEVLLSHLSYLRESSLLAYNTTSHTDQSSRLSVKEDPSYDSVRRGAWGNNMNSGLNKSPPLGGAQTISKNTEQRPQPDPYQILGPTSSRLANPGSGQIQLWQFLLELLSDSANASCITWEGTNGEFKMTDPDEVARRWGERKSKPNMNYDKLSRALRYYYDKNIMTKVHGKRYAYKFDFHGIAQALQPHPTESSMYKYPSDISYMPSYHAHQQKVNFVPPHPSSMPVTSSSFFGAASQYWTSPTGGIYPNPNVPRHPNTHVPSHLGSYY
# In short: (§1)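 Binding signal is given per hexamer as its read frequency for a factor divided by its frequency in the tag-only sample. GST-fused human transcription factors were expressed in yeast, captured on glutathione beads, barcoded with DNA and pooled with that sample, then incubated with 200 nmole of a 16-mer random double-stranded DNA library in Tris/NaCl/DTT/glycerol buffer for 30 min at room temperature. The pools were then washed, crosslinked, proximity-ligated, amplified by PCR and sequenced on an Illumina NextSeq500.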
# ELK1 = target: T2, ELK1 (Homo sapiens, UniProt P19419 1-428)
# T2 sequence: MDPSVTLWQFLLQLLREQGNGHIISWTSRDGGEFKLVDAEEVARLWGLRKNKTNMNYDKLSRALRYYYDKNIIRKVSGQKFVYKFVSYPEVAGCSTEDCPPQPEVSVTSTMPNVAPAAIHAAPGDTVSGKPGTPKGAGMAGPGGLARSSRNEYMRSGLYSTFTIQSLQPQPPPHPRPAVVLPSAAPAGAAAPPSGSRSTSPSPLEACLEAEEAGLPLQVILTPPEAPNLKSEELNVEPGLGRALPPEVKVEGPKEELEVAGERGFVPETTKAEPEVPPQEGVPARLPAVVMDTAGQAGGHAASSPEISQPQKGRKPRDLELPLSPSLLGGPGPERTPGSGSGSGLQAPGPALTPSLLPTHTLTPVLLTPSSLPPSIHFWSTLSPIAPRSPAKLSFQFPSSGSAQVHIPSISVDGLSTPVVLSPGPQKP
# In short: as §1
# ELF1 = ELF1 (Homo sapiens, UniProt P32519 1-619)
# In short: as §1
# SPIB = SPIB (Homo sapiens, UniProt Q01892 1-262)
# In short: as §1
# ETV5 = ETV5 (Homo sapiens, UniProt P41161 1-510)
# In short: as §1
# SPIC = target: T3, SPIC (Homo sapiens, UniProt Q8N5J4 1-248)
# T3 sequence: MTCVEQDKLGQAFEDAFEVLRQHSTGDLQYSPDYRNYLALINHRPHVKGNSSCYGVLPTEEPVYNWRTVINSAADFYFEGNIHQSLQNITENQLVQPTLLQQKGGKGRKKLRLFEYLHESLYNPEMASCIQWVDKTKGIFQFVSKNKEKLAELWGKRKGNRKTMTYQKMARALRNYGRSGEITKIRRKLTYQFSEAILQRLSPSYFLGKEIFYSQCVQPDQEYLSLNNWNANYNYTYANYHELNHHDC
# In short: as §1
# ELF4 = ELF4 (Homo sapiens, UniProt Q99607 1-663)
# In short: as §1
# ERF = target: T4, ERF (Homo sapiens, UniProt P50548 1-548)
# T4 sequence: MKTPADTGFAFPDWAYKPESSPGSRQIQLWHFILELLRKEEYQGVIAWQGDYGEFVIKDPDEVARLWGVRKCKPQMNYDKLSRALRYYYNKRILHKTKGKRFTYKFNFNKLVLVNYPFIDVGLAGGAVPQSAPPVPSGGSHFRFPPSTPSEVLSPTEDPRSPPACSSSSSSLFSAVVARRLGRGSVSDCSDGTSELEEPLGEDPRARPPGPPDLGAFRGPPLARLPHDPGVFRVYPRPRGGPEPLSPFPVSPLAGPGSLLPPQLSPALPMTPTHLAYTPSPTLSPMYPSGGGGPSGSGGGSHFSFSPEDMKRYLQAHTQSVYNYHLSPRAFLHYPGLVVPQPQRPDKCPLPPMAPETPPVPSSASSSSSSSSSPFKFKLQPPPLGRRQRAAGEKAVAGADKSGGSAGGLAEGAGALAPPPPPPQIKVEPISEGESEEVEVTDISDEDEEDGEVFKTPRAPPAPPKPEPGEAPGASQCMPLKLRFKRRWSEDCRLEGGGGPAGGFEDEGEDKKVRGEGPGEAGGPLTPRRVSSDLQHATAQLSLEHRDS
# In short: as §1
# GABPA = target: T5, GABPA (Homo sapiens, UniProt Q06546 1-454)
# T5 sequence: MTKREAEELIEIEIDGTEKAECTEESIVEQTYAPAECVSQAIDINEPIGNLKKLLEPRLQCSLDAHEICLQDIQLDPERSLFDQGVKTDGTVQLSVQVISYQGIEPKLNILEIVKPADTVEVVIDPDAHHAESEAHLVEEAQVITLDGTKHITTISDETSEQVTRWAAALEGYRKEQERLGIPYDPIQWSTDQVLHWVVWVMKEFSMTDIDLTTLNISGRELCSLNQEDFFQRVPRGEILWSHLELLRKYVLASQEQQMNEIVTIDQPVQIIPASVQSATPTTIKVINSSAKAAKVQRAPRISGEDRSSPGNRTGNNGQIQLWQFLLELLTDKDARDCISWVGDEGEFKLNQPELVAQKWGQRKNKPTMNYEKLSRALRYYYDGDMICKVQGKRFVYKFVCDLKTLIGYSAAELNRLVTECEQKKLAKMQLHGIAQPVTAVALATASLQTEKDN
# In short: as §1
# ERG = target: T6, ERG (Homo sapiens, UniProt P11308 1-479)
# T6 sequence: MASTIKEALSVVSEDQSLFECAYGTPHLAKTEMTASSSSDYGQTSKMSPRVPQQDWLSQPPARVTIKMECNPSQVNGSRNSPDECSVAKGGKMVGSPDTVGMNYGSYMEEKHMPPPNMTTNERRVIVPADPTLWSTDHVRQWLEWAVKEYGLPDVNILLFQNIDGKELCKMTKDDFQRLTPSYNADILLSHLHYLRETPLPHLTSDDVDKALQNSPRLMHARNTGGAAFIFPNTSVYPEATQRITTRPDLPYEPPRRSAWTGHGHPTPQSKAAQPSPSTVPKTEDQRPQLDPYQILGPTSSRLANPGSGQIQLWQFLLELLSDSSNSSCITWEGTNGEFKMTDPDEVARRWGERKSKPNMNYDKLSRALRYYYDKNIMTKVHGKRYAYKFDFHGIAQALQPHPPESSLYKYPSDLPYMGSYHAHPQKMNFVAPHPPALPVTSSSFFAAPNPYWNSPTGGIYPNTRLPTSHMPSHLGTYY
# In short: as §1
# EHF = target: T7, EHF (Homo sapiens, UniProt Q9NZC4 1-300)
# T7 sequence: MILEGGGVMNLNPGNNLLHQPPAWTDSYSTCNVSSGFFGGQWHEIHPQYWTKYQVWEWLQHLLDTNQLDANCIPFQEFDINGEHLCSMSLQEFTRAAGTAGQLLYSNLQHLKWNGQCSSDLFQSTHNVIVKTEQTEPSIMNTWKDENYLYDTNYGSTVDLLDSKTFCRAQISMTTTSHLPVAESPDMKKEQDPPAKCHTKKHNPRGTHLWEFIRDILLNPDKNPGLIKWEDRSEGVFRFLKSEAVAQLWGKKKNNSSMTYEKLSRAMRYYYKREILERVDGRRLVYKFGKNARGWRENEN
# In short: as §1
# ELK3 = target: T8, ELK3 (Homo sapiens, UniProt P41970 1-407)
# T8 sequence: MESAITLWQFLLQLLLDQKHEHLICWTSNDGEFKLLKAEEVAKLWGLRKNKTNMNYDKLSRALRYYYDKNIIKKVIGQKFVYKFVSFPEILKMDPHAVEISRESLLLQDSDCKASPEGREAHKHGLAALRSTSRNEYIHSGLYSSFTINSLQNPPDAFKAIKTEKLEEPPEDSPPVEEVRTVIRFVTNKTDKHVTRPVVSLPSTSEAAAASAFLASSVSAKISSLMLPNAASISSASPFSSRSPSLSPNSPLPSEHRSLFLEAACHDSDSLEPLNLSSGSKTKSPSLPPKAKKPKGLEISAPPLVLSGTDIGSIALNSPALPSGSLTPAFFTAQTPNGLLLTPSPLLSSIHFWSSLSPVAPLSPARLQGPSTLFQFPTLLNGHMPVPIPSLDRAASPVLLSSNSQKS
# In short: as §1
# FEV = target: T9, FEV (Homo sapiens, UniProt Q99581 1-238)
# T9 sequence: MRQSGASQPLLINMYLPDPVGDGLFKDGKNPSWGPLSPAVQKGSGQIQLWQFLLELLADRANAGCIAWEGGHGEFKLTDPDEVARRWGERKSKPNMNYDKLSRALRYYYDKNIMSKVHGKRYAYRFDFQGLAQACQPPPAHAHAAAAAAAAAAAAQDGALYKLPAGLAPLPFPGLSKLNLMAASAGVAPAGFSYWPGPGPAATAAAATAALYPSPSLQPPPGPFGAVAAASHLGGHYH
# In short: as §1
# ETV1 = ETV1 (Homo sapiens, UniProt P50549 1-477)
# In short: as §1
# ETV3L = target: T10, ETV3L (Homo sapiens, UniProt Q6ZN32 1-361)
# T10 sequence: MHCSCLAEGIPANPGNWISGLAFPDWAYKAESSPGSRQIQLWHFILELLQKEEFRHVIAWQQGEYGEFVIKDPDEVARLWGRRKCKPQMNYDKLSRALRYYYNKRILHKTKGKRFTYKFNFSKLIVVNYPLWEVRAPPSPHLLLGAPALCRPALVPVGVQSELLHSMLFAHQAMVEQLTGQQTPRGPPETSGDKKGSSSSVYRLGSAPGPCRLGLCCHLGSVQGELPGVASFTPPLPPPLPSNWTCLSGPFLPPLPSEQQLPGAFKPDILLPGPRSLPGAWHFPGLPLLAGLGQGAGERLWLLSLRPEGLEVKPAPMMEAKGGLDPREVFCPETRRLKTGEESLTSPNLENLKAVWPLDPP
# In short: as §1
# ETS2 = target: T11, ETS2 (Homo sapiens, UniProt P15036 1-469)
# T11 sequence: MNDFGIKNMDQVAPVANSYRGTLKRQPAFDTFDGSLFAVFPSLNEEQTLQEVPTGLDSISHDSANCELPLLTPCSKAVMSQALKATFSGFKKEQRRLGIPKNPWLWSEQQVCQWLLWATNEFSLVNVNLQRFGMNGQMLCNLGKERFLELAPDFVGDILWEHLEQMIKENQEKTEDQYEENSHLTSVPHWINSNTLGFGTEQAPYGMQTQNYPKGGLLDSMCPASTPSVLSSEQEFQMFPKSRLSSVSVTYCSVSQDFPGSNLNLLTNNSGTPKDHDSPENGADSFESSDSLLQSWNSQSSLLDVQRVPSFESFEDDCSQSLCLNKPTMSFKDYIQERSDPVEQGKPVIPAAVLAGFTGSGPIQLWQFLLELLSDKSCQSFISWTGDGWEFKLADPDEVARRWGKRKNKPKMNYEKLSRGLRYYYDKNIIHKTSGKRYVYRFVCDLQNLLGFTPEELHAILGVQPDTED
# In short: as §1
# ELF5 = target: T12, ELF5 (Homo sapiens, UniProt Q9UKW6-2 1-255)
# T12 sequence: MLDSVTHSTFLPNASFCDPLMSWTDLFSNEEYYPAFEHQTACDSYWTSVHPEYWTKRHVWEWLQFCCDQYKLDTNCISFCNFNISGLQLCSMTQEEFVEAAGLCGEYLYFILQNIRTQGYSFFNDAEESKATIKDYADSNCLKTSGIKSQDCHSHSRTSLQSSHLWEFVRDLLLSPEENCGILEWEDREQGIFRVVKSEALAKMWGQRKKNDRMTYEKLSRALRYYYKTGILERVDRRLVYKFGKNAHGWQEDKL
# In short: as §1
# ETV3 = target: T13, ETV3 (Homo sapiens, UniProt P41162-2 1-143)
# T13 sequence: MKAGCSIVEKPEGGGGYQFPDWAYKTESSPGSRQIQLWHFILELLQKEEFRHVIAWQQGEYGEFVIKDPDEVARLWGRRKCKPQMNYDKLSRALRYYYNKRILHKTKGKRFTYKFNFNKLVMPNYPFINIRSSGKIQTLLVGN
# In short: as §1
# ETV6 = ETV6 (Homo sapiens, UniProt P41212 1-452)
# In short: as §1
# Chain of ETV5 (P41161 whole entry): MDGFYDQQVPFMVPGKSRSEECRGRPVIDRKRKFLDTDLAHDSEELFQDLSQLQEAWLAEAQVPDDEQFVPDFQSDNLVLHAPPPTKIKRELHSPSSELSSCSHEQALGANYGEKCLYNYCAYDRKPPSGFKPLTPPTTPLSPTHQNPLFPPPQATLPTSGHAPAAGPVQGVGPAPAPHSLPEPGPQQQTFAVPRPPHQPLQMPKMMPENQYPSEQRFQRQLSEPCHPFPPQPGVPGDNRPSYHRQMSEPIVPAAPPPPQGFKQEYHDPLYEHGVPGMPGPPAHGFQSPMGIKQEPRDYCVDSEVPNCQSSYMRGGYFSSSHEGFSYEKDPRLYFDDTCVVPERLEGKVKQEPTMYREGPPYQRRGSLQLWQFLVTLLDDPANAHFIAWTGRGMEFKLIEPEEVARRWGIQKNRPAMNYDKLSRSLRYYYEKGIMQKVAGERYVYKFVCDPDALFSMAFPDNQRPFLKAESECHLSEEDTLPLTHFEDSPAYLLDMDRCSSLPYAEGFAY
# Chain of ELF4 (Q99607 whole entry): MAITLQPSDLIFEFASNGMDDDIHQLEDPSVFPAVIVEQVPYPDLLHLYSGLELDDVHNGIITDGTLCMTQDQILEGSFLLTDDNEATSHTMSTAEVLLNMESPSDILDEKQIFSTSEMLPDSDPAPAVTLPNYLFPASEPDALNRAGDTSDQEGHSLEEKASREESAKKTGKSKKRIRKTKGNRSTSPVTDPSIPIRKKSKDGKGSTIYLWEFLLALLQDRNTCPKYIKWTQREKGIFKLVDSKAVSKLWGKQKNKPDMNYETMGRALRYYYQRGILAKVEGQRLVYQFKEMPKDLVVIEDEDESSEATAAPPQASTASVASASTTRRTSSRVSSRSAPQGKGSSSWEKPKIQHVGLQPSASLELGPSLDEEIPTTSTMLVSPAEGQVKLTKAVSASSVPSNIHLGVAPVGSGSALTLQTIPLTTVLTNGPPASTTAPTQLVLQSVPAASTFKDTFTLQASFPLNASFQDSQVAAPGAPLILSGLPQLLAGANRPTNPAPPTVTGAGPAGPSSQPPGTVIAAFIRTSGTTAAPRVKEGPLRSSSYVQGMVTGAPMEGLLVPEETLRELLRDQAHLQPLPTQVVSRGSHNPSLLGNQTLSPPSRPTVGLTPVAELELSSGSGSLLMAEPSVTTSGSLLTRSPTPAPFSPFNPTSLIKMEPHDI
# Chain of ELF1 (P32519 whole entry): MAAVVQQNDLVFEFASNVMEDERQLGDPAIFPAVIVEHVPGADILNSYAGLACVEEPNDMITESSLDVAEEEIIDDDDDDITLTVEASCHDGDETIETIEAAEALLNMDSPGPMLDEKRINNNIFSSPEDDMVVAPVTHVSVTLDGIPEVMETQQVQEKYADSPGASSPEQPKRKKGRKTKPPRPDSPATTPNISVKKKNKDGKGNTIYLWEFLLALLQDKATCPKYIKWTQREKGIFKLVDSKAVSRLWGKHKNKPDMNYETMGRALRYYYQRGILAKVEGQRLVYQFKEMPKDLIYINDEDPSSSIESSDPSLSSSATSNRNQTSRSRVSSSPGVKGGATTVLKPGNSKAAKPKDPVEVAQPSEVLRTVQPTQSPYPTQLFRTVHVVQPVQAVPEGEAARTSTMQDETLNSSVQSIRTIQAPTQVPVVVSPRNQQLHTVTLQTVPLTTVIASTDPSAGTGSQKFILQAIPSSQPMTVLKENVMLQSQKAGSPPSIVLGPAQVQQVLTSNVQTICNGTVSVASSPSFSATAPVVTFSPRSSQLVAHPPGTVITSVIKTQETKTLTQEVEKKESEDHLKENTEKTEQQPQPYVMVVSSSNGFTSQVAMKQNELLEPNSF
# Chain of SPIB (Q01892 whole entry): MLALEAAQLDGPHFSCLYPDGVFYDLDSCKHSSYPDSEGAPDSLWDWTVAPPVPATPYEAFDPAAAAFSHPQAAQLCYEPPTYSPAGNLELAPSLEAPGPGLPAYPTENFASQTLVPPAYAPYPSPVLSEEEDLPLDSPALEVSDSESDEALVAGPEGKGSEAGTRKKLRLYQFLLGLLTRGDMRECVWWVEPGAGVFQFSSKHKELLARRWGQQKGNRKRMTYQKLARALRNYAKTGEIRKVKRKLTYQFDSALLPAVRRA
# Chain of ETV6 (P41212 whole entry): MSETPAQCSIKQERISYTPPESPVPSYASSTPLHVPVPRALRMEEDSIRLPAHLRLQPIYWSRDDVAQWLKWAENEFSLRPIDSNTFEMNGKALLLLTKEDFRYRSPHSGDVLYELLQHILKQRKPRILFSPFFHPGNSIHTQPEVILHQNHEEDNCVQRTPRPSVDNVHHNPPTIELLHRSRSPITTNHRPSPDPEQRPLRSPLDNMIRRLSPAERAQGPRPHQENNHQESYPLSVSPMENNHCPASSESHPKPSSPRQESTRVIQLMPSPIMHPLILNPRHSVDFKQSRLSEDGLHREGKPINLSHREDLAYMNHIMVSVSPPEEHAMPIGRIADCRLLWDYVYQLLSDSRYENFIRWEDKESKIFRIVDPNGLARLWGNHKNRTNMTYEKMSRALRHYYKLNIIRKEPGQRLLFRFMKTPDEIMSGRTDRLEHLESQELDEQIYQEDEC
# Chain of ETV1 (P50549 whole entry): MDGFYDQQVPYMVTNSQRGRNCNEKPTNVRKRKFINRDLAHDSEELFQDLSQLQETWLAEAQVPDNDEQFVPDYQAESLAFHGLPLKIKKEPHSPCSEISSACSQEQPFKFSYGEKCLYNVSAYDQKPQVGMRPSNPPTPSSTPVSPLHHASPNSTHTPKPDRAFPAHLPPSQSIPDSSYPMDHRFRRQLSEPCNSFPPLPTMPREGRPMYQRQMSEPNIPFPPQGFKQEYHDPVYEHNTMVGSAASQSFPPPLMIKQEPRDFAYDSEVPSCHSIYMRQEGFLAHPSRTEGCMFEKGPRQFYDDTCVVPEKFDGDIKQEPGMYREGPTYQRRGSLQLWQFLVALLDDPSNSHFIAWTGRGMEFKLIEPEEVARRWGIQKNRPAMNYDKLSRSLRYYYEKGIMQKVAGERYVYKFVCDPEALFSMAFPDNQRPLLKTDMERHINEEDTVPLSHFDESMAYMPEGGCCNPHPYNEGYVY
Sequence,binding signal (FLI1),binding signal (ELK1),binding signal (ELF1),binding signal (SPIB),binding signal (ETV5),binding signal (SPIC),binding signal (ELF4),binding signal (ERF),binding signal (GABPA),binding signal (ERG),binding signal (EHF),binding signal (ELK3),binding signal (FEV),binding signal (ETV1),binding signal (ETV3L),binding signal (ETS2),binding signal (ELF5),binding signal (ETV3),binding signal (ETV6)
CATCCA,"1.01 fold enrichment (6-mer frequency, TF over GST control)","1.06 fold enrichment (6-mer frequency, TF over GST control)","1.02 fold enrichment (6-mer frequency, TF over GST control)","1 fold enrichment (6-mer frequency, TF over GST control)","1.01 fold enrichment (6-mer frequency, TF over GST control)","1.05 fold enrichment (6-mer frequency, TF over GST control)","1.02 fold enrichment (6-mer frequency, TF over GST control)","1.01 fold enrichment (6-mer frequency, TF over GST control)",,,,,,,,,,,
CGCCCG,"1.28 fold enrichment (6-mer frequency, TF over GST control)","1.2 fold enrichment (6-mer frequency, TF over GST control)","1.18 fold enrichment (6-mer frequency, TF over GST control)","1.2 fold enrichment (6-mer frequency, TF over GST control)","1.06 fold enrichment (6-mer frequency, TF over GST control)","1.17 fold enrichment (6-mer frequency, TF over GST control)","1.11 fold enrichment (6-mer frequency, TF over GST control)","1.09 fold enrichment (6-mer frequency, TF over GST control)","1.07 fold enrichment (6-mer frequency, TF over GST control)","1.14 fold enrichment (6-mer frequency, TF over GST control)","1.11 fold enrichment (6-mer frequency, TF over GST control)","1.15 fold enrichment (6-mer frequency, TF over GST control)","1.14 fold enrichment (6-mer frequency, TF over GST control)","1.13 fold enrichment (6-mer frequency, TF over GST control)","1.26 fold enrichment (6-mer frequency, TF over GST control)","1.09 fold enrichment (6-mer frequency, TF over GST control)","1.16 fold enrichment (6-mer frequency, TF over GST control)","1.3 fold enrichment (6-mer frequency, TF over GST control)","1.02 fold enrichment (6-mer frequency, TF over GST control)"
